Reference: PubChem BioAssay AID1159580 (chemical genetic matrix, 2015)
Values joined by “and” are separate entries in the source; they are usually repeats but may differ in a detail not shown here. Identical values can stand only once. Hit rate of the full screen: of about 5,500 compounds, about 2,000 (36%) were called active. Another 18% or so got no clear call; they are omitted. Cut-off read from the data, not from the text of the source: active = normalized growth mostly below about 0.91 (no sharp cut-off); inconclusive = no clear call, values can overlap the other calls; inactive = mostly above about 0.92. Some of the results follow.

Test: chemical genetic growth profiling, strain panel (AID 1159580);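 note: tested at 20 µM; growth read once vehicle control cultures reached saturation at 30 °C; 1 = growth at the plate median or of vehicle wells; lower values mean less growth of the strain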
Details: S. cerevisiae deletion strains, growth OD

Measured: normalized growth

CN[C@@H]1[C@H](O)[C@H](NC)[C@H]2O[C@@]3(O)C(=O)C[C@@H](C)O[C@H]3O[C@@H]2[C@H]1O
inactive: locus YAL013W, strain DEP1, active compounds read low 1.01 | locus YAL021C, strain ccr4, active compounds read low 0.982 | locus YAL026C, strain drs2, active compounds read low 1 | locus YAL030W, strain snc1, active compounds read low 1 | locus YBL061C, strain skt5, active compounds read low 1.01 | locus YBR009C, strain hhf1, active compounds read low 0.976 | locus YBR021W, strain FUR4, active compounds read low 0.997 | locus YBR023C, strain chs3, active compounds read low 1 | locus YBR171W, strain sec66, active compounds read low 1.01 | locus YBR229C, strain ROT2, active compounds read low 1.01 | locus YBR231C, strain swc5, active compounds read low 1.01 | locus YBR279W, strain paf1, active compounds read low 0.988 | locus YCL011C, strain gbp2, active compounds read low 0.991 | locus YCL016C, strain dcc1, active compounds read low 0.984 | locus YCL029C, strain bik1, active compounds read low 1.03 | locus YCL061C, strain MRC1, active compounds read low 1.02 | locus YCL069W, strain vba3, active compounds read low 1 | locus YCR088W, strain abp1, active compounds read low 1 | locus YDL005C, strain med2, active compounds read low 1 | locus YDL035C, strain GPR1, active compounds read low 1.02 | locus YDL040C, strain nat1, active compounds read low 1.01 | locus YDL074C, strain BRE1, active compounds read low 1.02 | locus YDL101C, strain DUN1, active compounds read low 1.02 | locus YDL134C, strain PPH21, active compounds read low 1.01 | locus YDL185W, strain tfp1, active compounds read low 1.02 | locus YDL192W, strain arf1, active compounds read low 1.02 | locus YDR001C, strain nth1, active compounds read low 0.997 | locus YDR069C, strain doa4, active compounds read low 1.02 | locus YDR101C, strain arx1, active compounds read low 1.02 | locus YDR137W, strain rgp1, active compounds read low 0.989 | locus YDR150W, strain NUM1, active compounds read low 1.01 | locus YDR159W, strain sac3, active compounds read low 0.969 | locus YDR162C, strain NBP2, active compounds read low 1.03 | locus YDR195W, strain ref2 0.99 | locus YDR297W, strain sur2, active compounds read low 1 | locus YDR318W, strain mcm21, active compounds read low 1.03 | locus YDR334W, strain swr1, active compounds read low 1 | locus YDR335W, strain msn5, active compounds read low 1 | locus YDR388W, active compounds read low 1.02 | locus YDR392W, strain spt3, active compounds read low 0.956 | locus YDR502C, strain sam2, active compounds read low 1.02 | locus YEL003W, strain gim4, active compounds read low 1 | locus YEL037C, strain rad23, active compounds read low 0.998 | locus YEL061C, strain CIN8 (second series), active compounds read low 0.991 | locus YEL061C, strain CIN8, active compounds read low 1.01 | locus YER015W, strain faa2, active compounds read low 1 | locus YER016W, strain bim1, active compounds read low 0.974 | locus YER110C, active compounds read low 1.03 | locus YER111C, strain swi4, active compounds read low 1.01 | locus YER155C, strain BEM2 (second series), active compounds read low 1.04 | locus YER155C, strain BEM2, active compounds read low 1.01 | locus YER167W, strain BCK2, active compounds read low 1.02 | locus YFR010W, strain ubp6, active compounds read low 1.02 | locus YGL078C, strain dbp3, active compounds read low 1.02 | locus YGL086W, strain mad1, active compounds read low 1.02 | locus YGL167C, strain pmr1, active compounds read low 1.02 | locus YGL173C, strain kem1, active compounds read low 1.03 | locus YGL227W, strain vid30, active compounds read low 1.01 | locus YGL240W, strain doc1, active compounds read low 1.03 | locus YGL248W, strain PDE1, active compounds read low 1.02 | locus YGL253W, strain hxk2, active compounds read low 0.973 | locus YGR078C, strain PAC10, active compounds read low 1.02 | locus YGR135W, strain pre9, active compounds read low 1.02 | locus YGR229C, strain SMI1, active compounds read low 1.02 | locus YGR252W, strain gcn5, active compounds read low 1.01 | locus YHR013C, strain ard1, active compounds read low 0.993 | locus YHR027C, strain rpn1, active compounds read low 0.993 | locus YHR030C, strain SLT2, active compounds read low 1.02 and 0.968 | locus YHR079C, strain IRE1 (second series), active compounds read low 1.03 | locus YHR079C, strain IRE1, active compounds read low 0.953 | locus YHR094C, strain hxt1, active compounds read low 1.02 | locus YHR129C, strain ARP1, active compounds read low 1.01 | locus YHR142W, strain chs7, active compounds read low 0.995 | locus YHR200W, strain rpn10, active compounds read low 1 | locus YIL066C, strain RNR3, active compounds read low 1.01 | locus YIL073C, strain SPO22, active compounds read low 1.04 | locus YIL125W, strain kgd1, active compounds read low 1.01 | locus YIR030C, strain dcg1, active compounds read low 1.02 | locus YJL092W, strain hpr5, active compounds read low 1.01 | locus YJL095W, strain BCK1 (second series), active compounds read low 1.01 | locus YJL095W, strain BCK1, active compounds read low 1.02 and 0.984 | locus YJL115W, strain asf1, active compounds read low 0.998 | locus YJL129C, strain trk1, active compounds read low 1.01 | locus YJL134W, strain LCB3, active compounds read low 1.01 | locus YJL154C, strain vps35, active compounds read low 0.991 | locus YJL164C, strain tpk1, active compounds read low 0.987 | locus YJL166W, strain qcr8, active compounds read low 1.02 | locus YJL168C, strain set2, active compounds read low 1.02 | locus YJL187C, strain SWE1 (second series), active compounds read low 1.02 | locus YJR043C, strain POL32, active compounds read low 1.01 | locus YJR066W, strain TOR1, active compounds read low 0.977
